These results are taken from PubChem BioAssay.

The target of experiment [1] is 6-phosphogluconate dehydrogenase, decarboxylating (Homo sapiens) (UniProt P52209). The experiment is described as follows: 6PGD enzyme inhibitors, primary screen, biochemical, human, recombinant enzyme, NADPH absorbance (AID 1159550;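 active = at least 20% inhibition of 6-phosphogluconate dehydrogenase activity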). Conditions: recombinant 6PGD, NADPH absorbance 341 nm; at 10 µM; stronger effect = higher value.
The nature of experiment [2]: sensitizers of A549 cells to miR-34 induction, primary screen, imaging, A549 dox-inducible miR-34, nuclei and caspase counts (AID 1347080). Conditions: A549 miR-34 inducible, Hoechst nuclei count, 48 h.
The nature of experiment [3]: survival rescue of mitochondrial mutant cells in low glucose, primary screen, MELAS cybrids, Rieske KO mouse fibroblasts, CellTiter-Glo (AID 1508586;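 active = mean z-score across replicates of 1.96 or higher in either the MELAS or the Rieske mutant cell line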;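 note: z relative to plate mean and SD of compound and empty wells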).
The nature of experiment [4]: LFS_MB_P medulloblastoma growth inhibition, cell-based, chromothripsis tumors, cisplatin or BGB combos (AID 1671449; in the data active = inhibition above about 80%;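 note: cells exposed for 96 hours; 0% = vehicle DMSO and 100% = killing by high DMSO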). Conditions: LFS_MB_P medulloblastoma cells.
The nature of experiment [5]: HDN33 neuroblastoma growth inhibition, cell-based, chromothripsis tumors, cisplatin or BGB combos (AID 1671450; in the data active = inhibition above about 80%;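 note: cells exposed to compound for four days; 0% = vehicle DMSO and 100% = cell killing by high DMSO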). Conditions: HDN33 neuroblastoma cells, stronger effect = higher value.
Experiment [6] is described as follows: ICB984 medulloblastoma cell growth inhibition, synergistic combos for chromothripsis tumors, cisplatin or BGB combos (AID 1671451; call rule not given here;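 note: cells exposed for 96 hours before readout; 0% = vehicle DMSO and 100% = killing by high DMSO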). Conditions: ICB984 medulloblastoma cells, drug combinations, stronger effect = higher value.
The nature of experiment [7]: HTB85 osteosarcoma cell growth inhibition, synergistic combos for chromothripsis tumors, BGB or cisplatin IC20 combos (AID 1671453; in the data active = inhibition above about 80%;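 note: cells exposed for 96 hours before readout; 0% = vehicle DMSO and 100% = high DMSO killing control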). Conditions: HTB85 osteosarcoma cells, drug combinations, stronger effect = higher value.
A short description of experiment [8]: viability rescue of complex I mutant cybrids, primary screen, cell-based, galactose medium, ATP luminescence (AID 1645843;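 active = z-score of at least 1.8 in each of two replicates, scored against plate mean and spread of sample wells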;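 note: positive z means more ATP and so rescue of galactose-driven cybrid death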). Conditions: complex I mutant cybrid cells, 72 h, stronger effect = higher value.
Experiment [9] is described as follows: liver-stage malaria parasite growth inhibition, primary screen, cell-based, HepG2, luciferase luminescence, HepG2 viability (AID 624349; in the data active = parasite load remaining mostly below about 12%, no sharp cut-off; inactive = mostly above about 10%;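 note: 100% = mean of DMSO negative control wells on the same plate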). Conditions: P. berghei liver stage in HepG2, luciferase luminescence, concentration not given here; parasite load remaining: stronger effect = lower value; viability: measured here: HepG2 viability without parasites.
In experiment [10] the target is NAD(+) hydrolase SARM1 (Homo sapiens) (UniProt Q6SZW1). As to the kind of experiment: SARM1 TIR NADase inhibitors, cell lysate, NAD-Glo luminescence (AID 1508614;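 active = compound whose remaining NAD level is above about 45 nM, limit read from the data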;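 note: higher remaining NAD means stronger inhibition of SARM1 NADase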). Conditions: SAM-TIR HEK293T lysate NADase, at 1 µM, stronger effect = higher value.
Chain of NAD(+) hydrolase SARM1 (Homo sapiens) (Q6SZW1 whole entry, looked up, the tested form may be a part): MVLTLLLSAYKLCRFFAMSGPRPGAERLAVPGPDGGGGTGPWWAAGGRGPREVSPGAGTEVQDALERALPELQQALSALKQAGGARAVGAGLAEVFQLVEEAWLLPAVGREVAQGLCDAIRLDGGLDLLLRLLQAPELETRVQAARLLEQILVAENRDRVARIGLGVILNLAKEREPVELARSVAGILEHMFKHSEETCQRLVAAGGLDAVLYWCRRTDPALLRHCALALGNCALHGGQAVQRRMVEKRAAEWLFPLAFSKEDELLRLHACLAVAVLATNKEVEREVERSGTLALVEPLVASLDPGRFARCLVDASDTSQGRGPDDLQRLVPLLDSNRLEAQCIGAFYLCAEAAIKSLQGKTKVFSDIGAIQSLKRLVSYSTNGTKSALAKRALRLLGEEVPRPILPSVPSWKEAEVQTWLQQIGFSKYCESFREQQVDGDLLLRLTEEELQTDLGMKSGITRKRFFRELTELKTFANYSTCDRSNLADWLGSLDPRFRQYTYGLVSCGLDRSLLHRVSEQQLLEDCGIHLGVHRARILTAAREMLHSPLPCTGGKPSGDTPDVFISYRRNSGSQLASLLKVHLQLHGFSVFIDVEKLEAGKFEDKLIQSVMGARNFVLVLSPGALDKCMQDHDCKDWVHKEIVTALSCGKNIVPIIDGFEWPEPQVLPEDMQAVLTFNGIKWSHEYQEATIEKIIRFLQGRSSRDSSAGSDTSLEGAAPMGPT
The target in experiment [11] is Mitogen-activated protein kinase 7 (Homo sapiens) (UniProt Q13164). The experiment is described as follows: ERK5 transactivation activators in reporter cells, primary screen, cell-based, HTS (AID 1508626;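 active = luciferase signal above three times the same-plate solvent-only control wells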;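 note: luciferase driven by Gal4-ERK5 fusion binding five Gal4 sites before minimal TATA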). Conditions: HeLa Gal4-ERK5 transactivation, 18 h, at 5 µM, stronger effect = higher value.
Chain of Mitogen-activated protein kinase 7 (Homo sapiens) (Q13164 whole entry, looked up, the tested form may be a part): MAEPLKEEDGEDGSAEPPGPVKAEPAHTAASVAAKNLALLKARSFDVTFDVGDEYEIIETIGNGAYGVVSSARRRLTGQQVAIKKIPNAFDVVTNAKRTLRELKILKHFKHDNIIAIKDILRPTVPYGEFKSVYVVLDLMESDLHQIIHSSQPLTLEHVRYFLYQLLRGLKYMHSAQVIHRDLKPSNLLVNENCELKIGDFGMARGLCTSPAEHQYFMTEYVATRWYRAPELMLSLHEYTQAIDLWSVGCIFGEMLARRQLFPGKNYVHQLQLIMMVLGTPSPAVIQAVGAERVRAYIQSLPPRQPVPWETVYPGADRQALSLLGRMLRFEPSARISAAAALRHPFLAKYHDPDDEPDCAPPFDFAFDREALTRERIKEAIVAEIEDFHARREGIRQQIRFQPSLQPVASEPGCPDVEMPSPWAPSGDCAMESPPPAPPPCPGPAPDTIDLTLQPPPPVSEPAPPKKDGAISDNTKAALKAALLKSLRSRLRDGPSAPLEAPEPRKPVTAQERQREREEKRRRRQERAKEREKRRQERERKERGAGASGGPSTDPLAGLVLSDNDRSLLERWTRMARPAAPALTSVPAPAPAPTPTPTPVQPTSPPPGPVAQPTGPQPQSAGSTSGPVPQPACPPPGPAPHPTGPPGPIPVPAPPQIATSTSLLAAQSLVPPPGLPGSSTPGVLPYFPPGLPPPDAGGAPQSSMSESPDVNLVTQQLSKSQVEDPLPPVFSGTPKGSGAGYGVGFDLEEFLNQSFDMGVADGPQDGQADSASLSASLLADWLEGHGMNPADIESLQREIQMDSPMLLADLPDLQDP
Experiment [12] can be described thus: polyglutamine-triggered caspase-3 activation inhibitors, cell-based (AID 1583). Conditions: polyglutamine-induced caspase-3 activation, cell assay; stronger effect = higher value;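 tested at 10 µM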.
Experiment [13] is described as follows: suppressors of polyQ aggregation in yeast, 75Q-TubU reporter (AID 1593). Conditions: Yeast 75Q polyglutamine aggregation reporter.
Experiment [14] in a line: rescue of polyQ-huntingtin neuronal dysfunction in worms, whole organism, C. elegans mechanosensory neurons, N-terminal huntingtin (AID 1599). Conditions: touch response, stronger effect = higher value.
The nature of experiment [15]: inhibitors of mitochondrial cytochrome c release, biochemical, purified mitochondria (AID 1603).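 Note: mouse liver mitochondria challenged with calcium chloride; signal normalized to the plate average as 100%.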 Conditions: stronger effect = lower value.
Experiment [16] can be described thus: inhibitors of polyQ protein aggregation (AID 1604). Conditions: polyglutamine-induced protein aggregation inhibition assay; stronger effect = higher value; tested at 2.5 µM.
The nature of experiment [17]: enhancers of glutamate uptake in motor neurons, MN-1 cell line (AID 1612).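 Note: tested at 1 µM final; 0% = mean of DMSO vehicle wells on each plate; positive means more glutamate uptake than control and negative means less.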 Conditions: MN-1 motor neuron cells, stronger effect = higher value.
Experiment [18] in a line: suppressors of polyglutamine aggregation in yeast, 75Q-TubH (AID 1616). Conditions: S. cerevisiae 75Q-TubH polyglutamine aggregation suppression; stronger effect = higher value.
[19] abbreviates: stronger effect = lower value, cell number ratio, induced over uninduced.
The mark [20] stands for this setting: measured here: relative caspase fold change +Dox/-Dox.
Setting [21] is: measured here: total cells with miR-34 induction, stronger effect = lower value.
Setting [22] is: measured here: total cells without miR-34 induction.
The mark [23] stands for this setting: MELAS cybrid survival, CellTiter-Glo 48 h, stronger effect = higher value.
[24] abbreviates: Rieske KO mouse fibroblast survival, CellTiter-Glo 72 h.

Structures are written as SMILES. “And” between values parts separate entries of the source, which are not always exact repeats. Equal entries are not always repeated. For some assays here: Results with a measured potency or affinity are listed apart. The source made the active and inactive calls.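 Rule for the calls, unless noted: active = compounds whose cell count with miR-34 switched on is under 0.7 times the count with it off; inactive = the rest.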

Chain of 6-phosphogluconate dehydrogenase, decarboxylating (Homo sapiens) (P52209 whole entry, looked up): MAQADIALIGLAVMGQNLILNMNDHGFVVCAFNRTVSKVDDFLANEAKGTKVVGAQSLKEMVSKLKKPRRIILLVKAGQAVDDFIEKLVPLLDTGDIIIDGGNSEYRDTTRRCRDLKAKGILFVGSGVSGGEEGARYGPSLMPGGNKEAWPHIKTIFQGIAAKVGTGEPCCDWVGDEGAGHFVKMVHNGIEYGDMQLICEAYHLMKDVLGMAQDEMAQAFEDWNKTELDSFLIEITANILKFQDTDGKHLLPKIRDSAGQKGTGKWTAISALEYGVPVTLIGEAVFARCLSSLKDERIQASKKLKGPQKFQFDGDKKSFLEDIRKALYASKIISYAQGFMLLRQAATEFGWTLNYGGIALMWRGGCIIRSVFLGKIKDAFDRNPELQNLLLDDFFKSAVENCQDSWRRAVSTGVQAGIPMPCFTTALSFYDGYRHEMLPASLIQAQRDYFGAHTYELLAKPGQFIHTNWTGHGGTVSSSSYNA

The inhibition is the drop in the measured response relative to a control, in per cent. Turning to `CN(N=O)C(=O)NC1C(O)OC(CO)C(O)C1O` (stereo unspecified), the inhibition in experiment [1] is -8.43% (inactive); in [4] (at 0.5 µM, stronger effect = higher value), -5.09% (inactive); in [4] (measured here: combination with BGB IC20, at 0.005 µM), 2.88%; in [4] (measured here: combination with BGB IC40, at 0.005 µM), -23%; in experiment [4] (measured here: combination with BGB IC40, at 0.05 µM) it was 9.79%; in experiment [4] (measured here: combination with cisplatin, at 0.5 µM, stronger effect = higher value), 18.7%. The inhibition is -15% in experiment [4] (measured here: combination with cisplatin, at 5 µM, stronger effect = higher value); -42.3% in [5] (BGB combo, at 5 µM); -18.9% (inactive) in experiment [5] (at 0.5 µM); -31.9% in experiment [5] (cisplatin combo, at 5 µM); -17.4% in experiment [5] (measured here: with BGB IC20 combination, at 0.5 µM); -13.6% in experiment [5] (measured here: with cisplatin IC20 combination, at 0.5 µM). Also, the inhibition was -38.9% in experiment [5] (single agent, at 5 µM); -31.3% in experiment [6] (BGB IC20 combo, at 0.005 µM); -16.7% in [6] (BGB IC40 combo, at 0.005 µM); -24.6% in experiment [6] (BGB IC40 combo, at 0.05 µM); -5.69% (inactive) in [6] (at 0.5 µM); -31% in experiment [6] (cisplatin combo, at 0.05 µM). Moreover, the inhibition was -0.064% in [6] (cisplatin combo, at 0.5 µM); -5.86% in experiment [6] (cisplatin combo, at 5 µM); -8.73% in experiment [6] (measured here: 5 uM single agent, at 5 µM); -27.9% (inactive) in [7] (at 0.5 µM); -20.4% in experiment [7] (measured here: with BGB IC20, at 0.5 µM); -14.4% in [7] (measured here: with BGB IC20, at 5 µM). The inhibition was -29.4% in experiment [7] (measured here: with cisplatin IC20, at 0.5 µM); -17.4% in [7] (measured here: with cisplatin IC20, at 5 µM); -23.4% in [7] (single agent, at 5 µM). For the same compound, the fold change in experiment [2] (setting [19]) is 0.895 (inactive); in experiment [2] (setting [20]), 0.982. In addition, the values for the cell count in [2] (setting [21]) and in experiment [2] (setting [22]) were 7750 and 8650, respectively. In addition, the z-score in experiment [3] (setting [23]) is -0.392 (inactive); in experiment [3] (setting [24]) it was 0.645.

For `C=C(C)C1CC=C(C(=O)O)CC1` (stereo unspecified), the inhibition in experiment [1] is 7.19% (inactive). Also, the fold change in [2] (setting [19]) is 0.98 (inactive); in experiment [2] (setting [20]), 1.41. Besides, the cell count is 9720 in experiment [2] (setting [21]) and 9920 in experiment [2] (setting [22]). Besides, the z-score in [8] is 1.06 (inactive).

Turning to `O=C(N[C@@H](Cc1ccccc1)C(=O)CCl)OCc1ccccc1`, the inhibition in experiment [1] was 6.1% (inactive). Moreover, the figures for the fold change in experiment [2] (setting [19]) and in [2] (setting [20]) were 1.3 (inactive) and 1.36, respectively. Moreover, the cell count was 816 in experiment [2] (setting [21]) and 626 in experiment [2] (setting [22]). In addition, in [8], the z-score is -1.33 (inactive).

What is called viability is a per cent measure of how many cells are alive, often set against a control. `C#C[C@]1(O)CC[C@H]2[C@@H]3CCC4=C(CCC(=O)C4)[C@H]3CC[C@@]21C`: in experiment [9], the parasite load remaining was 17.7% (inactive) and 100% (inactive). The viability in experiment [9] is 48% and 90.5%. Further, the inhibition in experiment [1] was -2.85% (inactive). The fold change in experiment [2] (setting [19]) was 0.896 (inactive); in experiment [2] (setting [20]), 0.927. The cell count in experiment [2] (setting [21]) came out at 7990; in [2] (setting [22]), 8920. In addition, the z-score is 0.723 (inactive) in experiment [3] (setting [23]) and 0.808 in [3] (setting [24]). In addition, in experiment [10], the remaining NAD was 10 nM (inactive). The luciferase signal in [11] is 44 AU (inactive).

For `O=C(O)c1cc2cc(Cc3cccnc3)ccc2o1`, the values for the inhibition in experiment [12] and in experiment [1] were 22.5% and 4.63% (inactive), respectively. Besides, in [13], the score came out at 1.36. The compound also had a rescue above control in experiment [14] of -5.98. In [15], the cytochrome c release ratio is 1.03. Further, the inhibition of aggregation in experiment [16] is 1.59%. Further, the glutamate uptake change in [17] is -0.47%. The compound also showed an aggregation suppression score in experiment [18] of 1.23. The parasite load remaining in experiment [9] was 124% (inactive). The viability in [9] was found to be 73.4%. Moreover, the fold change in experiment [2] (setting [19]) was 0.956 (inactive) and 0.926 (inactive); in experiment [2] (setting [20]) it was 0.671 and 1.19. The cell count in [2] (setting [21]) is 10100 and 5310; in experiment [2] (setting [22]), 10600 and 5730. The z-score in experiment [8] is 0.16 (inactive).

For the compound `N[C@@H](Cc1c[nH]c2ccccc12)C(=O)O`, the figures for the inhibition in [12] and in [1] were 8.74% and 3.98% (inactive), respectively. The score in experiment [13] is 1.61. Further, the rescue above control in [14] was -5.37. Moreover, the cytochrome c release ratio in [15] was 0.96. For the same compound, the inhibition of aggregation in experiment [16] came out at 63.4%. The glutamate uptake change in [17] is -7.55%. For the same compound, the aggregation suppression score in experiment [18] was found to be 1.04. Besides, the fold change is 0.995 (inactive) in [2] (setting [19]) and 0.835 in [2] (setting [20]). Further, the cell count turned out to be 9660 in [2] (setting [21]) and 9710 in [2] (setting [22]). Also, the remaining NAD in experiment [10] is 10 nM (inactive). Also, the luciferase signal in experiment [11] is 136 AU (inactive). Besides, in experiment [8], the z-score was 0.315 (inactive).
